This is part of a sample that, as a whole, favours compounds with a hit. Of some 79,000 tested, about 15% had one in any assay. The source made the active and inactive calls. Rule as the data show it: active = growth inhibition above about 70%; inactive = the rest.
What was measured:
[1] = NCI Yeast Anticancer Drug Screen. Data for the rad50 strain (AID 155);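 also: 0% = growth of vehicle-only cultures of the same strain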; conditions: S. cerevisiae rad50 strain growth inhibition; at 50.0 µM; hits give high values
Procedure, shortened: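 Genetically altered yeast (DNA repair pathway); compound treatment; growth inhibition vs vehicle ctrl.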

[2] = NCI Yeast Anticancer Drug Screen. Data for the mec2-1 strain (AID 157); conditions: S. cerevisiae mec2-1 strain, at 50.0 µM, hits give high values
Procedure, shortened: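 mec2-1 yeast strain, carrying an alteration in DNA damage repair or cell cycle control, was exposed to compounds; growth inhibition was measured relative to vehicle-treated controls.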

[3] = NCI Yeast Anticancer Drug Screen. Data for the sgs1 mgt1 strain (AID 161);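 also: 0% = growth of cultures given vehicle only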; conditions: S. cerevisiae sgs1 mgt1 strain, at 50.0 µM, hits give high values
Procedure, shortened: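 Yeast cells carrying a defined DNA-repair defect were exposed to test compounds. Growth inhibition was measured relative to vehicle-treated controls.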

[4] = NCI Yeast Anticancer Drug Screen. Data for the cln2 rad14 strain (AID 165);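 also: 0% = growth equal to vehicle treated cultures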; conditions: S. cerevisiae cln2 rad14 strain, at 50.0 µM, hits give high values
Procedure, shortened: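 Yeast carrying cln2 and rad14 alterations (cell cycle control and DNA damage repair) were exposed to compounds. Growth inhibition was measured against vehicle-treated controls.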

[5] = NCI Yeast Anticancer Drug Screen. Data for the bub3 strain (AID 167); conditions: S. cerevisiae bub3 mutant strain, at 50.0 µM, hits give high values
Procedure, shortened: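 Yeast carrying a defined mutation is treated with each compound, and growth is compared with that of vehicle-exposed cells to give inhibition.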

[6] = NCI Yeast Anticancer Drug Screen. Data for the mlh1 rad18 strain (AID 175); conditions: S. cerevisiae mlh1 rad18 strain growth inhibition; at 50.0 µM; hits give high values
Procedure, shortened: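 Growth inhibition of the yeast strain was measured after compound exposure and expressed relative to vehicle-treated controls. The strain carries defined defects in DNA damage repair.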

Measured: growth inhibition

CCCCc1c(O)c2c(=O)[nH]c(C)nc2oc1=O
inactive: [1] -9.8% | [2] -5.95% | [3] -9.65% | [4] -13.2% | [5] -32.4% | [6] 10.9%

C[n+]1cccc2cc([N+](=O)[O-])ccc21
inactive: [1] -21.6% | [2] -6.8% | [3] 4.35% | [4] -77.7% | [5] 3.9% | [6] -13.3%

CCSc1nc(COC(=O)NC)c(COC(=O)NC)n1C
inactive: [1] 4.9% | [2] -4.25% | [3] 8.25% | [4] -4.15% | [5] 10.7% | [6] 3.65%

COc1cc(C2SCC(=O)N2c2ccc(-n3c(-c4ccccc4)nc4ccccc4c3=O)cc2)ccc1O (configuration not stated)
inactive: [1] -12.6% | [2] -8.75% | [3] 10.7% | [4] -36.2% | [5] 3.3% | [6] 22%

COc1ccc(/C(=N\O)C(c2ccc(OC)cc2)C(Cl)(Cl)Cl)cc1 (configuration not stated)
inactive: [1] 52.8% | [2] 38.9% | [3] 38.9% | [4] 14.7% | [5] 16.6% | [6] 44.9%

N#C/C(=C\c1ccc2c(c1)OCO2)C(=O)N/N=C/c1ccc2c(c1)OCO2
inactive: [1] 4.6% | [2] 17.3% | [3] 5.4% | [4] -13.7% | [5] -0.1% | [6] 2.95%

CC(C)CCOc1ccc(CCO)cc1
inactive: [1] 0.45% | [2] -8.9% | [3] -4.5% | [4] -7.75% | [5] -36.4% | [6] -24.8%

COC(=O)C1(C)CCCC2(C)C1CCC1(O)C2CC2OC2(C(C)C)C1O (configuration not stated)
inactive: [1] -2.65% | [2] -21.4% | [3] -0.9% | [4] -31.4% | [5] -13.2% | [6] 3.45%

COc1ccc2nc(CC(C)C)c3c(c2c1)-c1ccccc1C3=O
inactive: [1] 1.35% | [2] -8.8% | [3] -10.2% | [4] -12.2% | [5] -0.35% | [6] -12.2%

OC1(CSc2ccccc2)CCCCC1
inactive: [1] 11.1% | [2] 22.2% | [3] 14.5% | [4] 1% | [5] -10.7% | [6] -33%

CC(=Nc1ccccc1)Nc1ccccc1
inactive: [1] -5.45% | [2] 3.3% | [3] 18.1% | [4] -20.6% | [5] 4.7% | [6] 48.1%

CCOC(=O)C(C)(C)c1cn(C)c2ccccc12
inactive: [1] -7.05% | [2] -9.9% | [3] -2.7% | [4] -4.8% | [5] -6.55% | [6] 7.4%

COc1ccc(C#CCC(OC2OC(CO)C(O)C(O)C2O)C(O)c2ccc(OC)c(OC)c2)cc1OC (configuration not stated)
inactive: [1] -0.15% | [2] -7.55% | [3] -6.95% | [4] 12% | [5] -17.2% | [6] -15.9%

O=c1c(Br)nn(C(c2ccccc2)c2ccccc2)c(=O)n1C(c1ccccc1)c1ccccc1
inactive: [1] 23.1% | [2] 2.25% | [3] 10.1% | [4] 15.8% | [5] 3.6% | [6] 13.1%

CCN(CC)CCOC(=O)OCCN(CC)CC
inactive: [1] -13.5% | [2] -12.1% | [3] -7.3% | [4] 4.45% | [5] 17.9% | [6] -38.8%

CCCC#CCN(CCCC)CCCC
inactive: [1] -8.95% | [2] 0.15% | [3] -3.8% | [4] -7.9% | [5] 58% | [6] -20.1%

c1ccc(C23CCCCC2O3)cc1 (configuration not stated)
inactive: [1] 0.75% | [2] 2.95% | [3] 6.55% | [4] 5.95% | [5] 12.4% | [6] 4.85%

CCOC(=O)c1[nH]n(-c2ccccc2)c(=O)c1/C=N/C(=S)Nc1c(CC)cccc1CC
inactive: [1] -18.1% | [2] -29.2% | [3] -18.2% | [4] -13.2% | [5] -8.25% | [6] -15.1%

COC(=O)C1=NNC(c2ccc(C)cc2)C1 (configuration not stated)
inactive: [1] 1.75% | [2] -2.25% | [3] -0.95% | [4] -0.3% | [5] -16% | [6] 2.85%

c1ccc(Oc2ccc(-c3ccccc3)cc2)cc1
inactive: [1] -28.9% | [2] -52.9% | [3] 1.8% | [4] -7.85% | [5] -8.55% | [6] -31.3%

O=C(NC1CCCCC1)Oc1ccc(-c2ccccc2)cc1Cl
active: [1] 98.7% | [2] 99.3% | [3] 98.3% | [4] 98.2% | [5] 99% | [6] 99.1%

O=C1C(O)=C(Cl)C(=O)C(O)=C1Cl.[Zn+2]
inactive: [1] -40.5% | [2] -25.8% | [3] -10.2% | [4] -9.1% | [5] -16.9% | [6] -26.8%

COc1ccc(N/N=C(/c2ccccc2)c2noc(-c3ccccc3)n2)cc1
active: [1] 79.5% | [2] 92.2% | [3] 88.8% | [4] 89.3% | [5] 94.1% | [6] 92.6%

Cc1c(COC(=O)NC(C)C)c(COC(=O)NC(C)C)c(-c2ccccc2)n1-c1ccccc1
inactive: [1] -16% | [2] -1.95% | [3] 13.8% | [4] -8.1% | [5] -14.1% | [6] 64.2%

CCCCCCCCCCCCCCCCSc1ccc2ccccc2c1
inactive: [1] 37.9% | [2] -13.8% | [3] 41.3% | [4] -7.5% | [5] -3.45% | [6] 0.2%

O=C(Nc1ccccc1)c1cc2ccccc2oc1=O
inactive: [1] 6.95% | [2] -2.65% | [3] -4.5% | [4] 4.75% | [5] -13.2% | [6] 9.55%

O=C1C2(CCCC13N=NCC3c1ccccc1)N=NCC2c1ccccc1 (configuration not stated)
inactive: [1] 28.9% | [2] -19.1% | [3] -0.95% | [4] -4.9% | [5] 0.85% | [6] 38.5%

Cc1c2ccccc2nc(CS(=O)(=O)c2ccccc2)[n+]1[O-]
inactive: [1] -26.1% | [2] -13.2% | [3] -4.95% | [4] -60.5% | [5] -16.4% | [6] -6.1%

CC[N+](C)(CC)CCOc1ccc(Cc2nc3c([nH]2)c(=O)n(C)c(=O)n3C)cc1
inactive: [1] 8.15% | [2] 5.9% | [3] 13.8% | [4] -4.4% | [5] -9.6% | [6] 19.6%

S=C(Sc1nc2ccccc2s1)Sc1nc2ccccc2s1
active: [1] 72% | [2] 91.1% | [3] 95% | [4] 85.5% | [5] 97.5% | [6] 90.7%

Cc1cccc2c1Oc1ccccc1C2N1C(=O)/C(=C/c2ccc(Cl)c(Cl)c2)SC1=S (configuration not stated)
inactive: [1] -3.8% | [2] -10.2% | [3] 6.75% | [4] 33.8% | [5] -17.8% | [6] 0.4%

c1ccc(-c2cc(-c3ccccc3)n(-c3ccccc3)c2-c2ccccc2)cc1
inactive: [1] 8.45% | [2] 5.85% | [3] 0.45% | [4] -5.35% | [5] 24.4% | [6] -3.35%

Cc1cncc(C)c1P(=O)(O)O
inactive: [1] -10.3% | [2] -6.1% | [3] -9.05% | [4] -19.8% | [5] 3.55% | [6] 3.65%

COC(=O)C1=C(C(=O)OC)C2(C3C(SC)=CC(C)(C)CC3S1)N(Cc1ccccc1)CCN2Cc1ccccc1 (configuration not stated)
inactive: [1] -7.65% | [2] -5.25% | [3] -9.95% | [4] 9.05% | [5] -8.7% | [6] -27.2%

CN1CCC2(CC1)C(=O)N(N1CCCCCC1)C(=O)N2c1ccccc1
inactive: [1] 26.2% | [2] 4.85% | [3] -0.95% | [4] 4.5% | [5] 4% | [6] 15.5%

Cc1ccc(C(=O)Oc2ccccc2)cc1N=NN(C)C
inactive: [1] -20.7% | [2] -49% | [3] -56.8% | [4] 25.5% | [5] -29.8% | [6] -24.1%

O=C1OC(c2ccc(Cl)cc2)=C/C1=C/c1ccccn1
inactive: [1] -1.4% | [2] 10% | [3] 5.2% | [4] -34% | [5] 4.55% | [6] 11.3%

Source: PubChem BioAssay (NCI)
